From PubChem BioAssay
LEDGF integ inh: blocks HIV-1 LEDGF/p75-dependent DNA integration; inhibition, % at 3.7 µM; 370,000 tested, 0.64% active; TR-FRET IN-LEDGF/p75 DNA integration, Eu/Cy5;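 active = inhibition above the screen-wide mean plus 3 SD, cut at about 13% in these data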;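 note: signal is the Cy5 over europium emission ratio at 671 and 618 nm; 0% = plate median of compound wells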
MBD2 inh: inhibitors of human MBD2 binding to methylated oligonucleotide; inhibition, % at 4.4 µM; TR-FRET; 370,000 tested, 0.31% active; in the data active = inhibition above about 13%
Target sequence (Q9UBB5 whole entry, looked up): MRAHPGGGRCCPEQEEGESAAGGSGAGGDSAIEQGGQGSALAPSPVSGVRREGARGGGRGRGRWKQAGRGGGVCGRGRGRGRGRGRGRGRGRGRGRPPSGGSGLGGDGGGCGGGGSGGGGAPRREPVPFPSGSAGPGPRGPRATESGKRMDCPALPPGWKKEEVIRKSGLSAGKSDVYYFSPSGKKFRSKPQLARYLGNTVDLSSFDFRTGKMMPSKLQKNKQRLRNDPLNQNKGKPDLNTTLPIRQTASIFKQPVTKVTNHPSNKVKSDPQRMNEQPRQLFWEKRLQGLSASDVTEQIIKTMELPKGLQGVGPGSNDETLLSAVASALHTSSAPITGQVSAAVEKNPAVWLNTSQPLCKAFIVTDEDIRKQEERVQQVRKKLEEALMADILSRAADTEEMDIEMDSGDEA
CASP6 VEID inh: inhibitors of human caspase-6. purified caspase-6, Z-VEID-R110 cleavage fluorescence. inhibition, % at 12.5 µM. 350,000 tested, 0.53% active. AID 686996;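 active = mean inhibition across replicates at least about 35%, with every replicate also reaching that limit, limit read from the data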;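 note: 0% = median of neutral control wells and 100% = no fluorescence left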
Target sequence (P55212 24-179 limits assumed): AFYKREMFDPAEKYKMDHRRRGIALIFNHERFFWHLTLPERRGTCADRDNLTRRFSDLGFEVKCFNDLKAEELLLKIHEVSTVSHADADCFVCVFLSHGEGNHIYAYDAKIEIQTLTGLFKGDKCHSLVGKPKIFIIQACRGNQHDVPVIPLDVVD
Target sequence (P55212 194-293 limits assumed): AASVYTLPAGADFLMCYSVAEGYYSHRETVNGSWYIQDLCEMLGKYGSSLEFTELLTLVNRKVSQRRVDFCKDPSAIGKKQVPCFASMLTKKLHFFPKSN
UHRF1 binding: blocks human UHRF1 binding to methylated DNA. 370,000 tested, 0.75% active. UHRF1 binding to methylated oligo, TR-FRET. inhibition, % at 4.4 µM; in the data active = inhibition above about 21%;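 note: UHRF1 SRA domain binding a hemimethylated CpG hairpin DNA probe; 0% = median of test compound wells and 100% = reference inhibitor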
IN multimer act: HIV-1 integrase multimerization activation, counter-screen; shares compounds with LEDGF integ inh; TR-FRET HIV-1 integrase multimerization, biochemical; activation, % at 7.7 µM; 2,000 tested, 17% active; in the data active = activation above about 8.9%
TR-FRET interf: TR-FRET optical interference, LEDGF/p75 integration counter-screen; inhibition, % at 7.7 µM; shares compounds with LEDGF integ inh; 2,000 tested, under 10 active; TR-FRET optical interference counterscreen, HIV-1 IN multimerization;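 active = inhibition above the mean over all tested compounds plus 3 SD, which no compound reached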;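 note: 0% = integrase with antibodies and DMSO and 100% = antibodies without integrase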
LEDGF integ conf: LEDGF/p75-dependent HIV-1 integration inhibition, confirmation. TR-FRET LEDGF/p75-dependent HIV-1 integration, biochemical. inhibition, % at 3.7 µM. AID 1053136. shares compounds with LEDGF integ inh. 2,000 tested, 36% active; in the data active = inhibition above about 14%
* = called active by the depositor; nt = no result shown. Compounds with a hit are over-represented: about 1.4% of the library has one in this group of screens.

SMILES | LEDGF integ inh | MBD2 inh | CASP6 VEID inh | UHRF1 binding | IN multimer act | TR-FRET interf | LEDGF integ conf
CC(=O)N1CCN(c2ccc(N)cc2)CC1 | 26* | 5 | 36* | 14 | 0 | 0 | -1
O=[N+]([O-])c1c(NCCCO)cc(SCc2ccco2)c2nonc12 | 38* | 7 | 20 | 35* | 5 | -23 | 1
O=C(CSCCc1ccccn1)Nc1ccccn1 | 1 | 3 | nt | 1 | nt | nt | nt
COc1cc(C=O)ccc1OCc1cn(CC(=O)c2ccc(O)cc2)nn1 | 0 | 7 | 4 | 18 | nt | nt | nt
O=CNc1cc(-c2ccoc2)cn2c(-c3ccc(F)cc3)cnc12 | 14* | 1 | 11 | -2 | 0 | -2 | 12
C[C@@H]1CN([C@@H](C)CO)C(=O)Cc2cc(NC(=O)Nc3ccccc3)ccc2O[C@H]1CN(C)S(=O)(=O)c1ccccc1 | nt | nt | 3 | nt | nt | nt | nt
CC(C)(O)CNC(=O)C(Cc1ccccc1)N1C(=O)c2ccccc2C1=O (configuration not stated) | 77* | 3 | -2 | 10 | 0 | 0 | -6
C[C@H]1CCCCO[C@H](CN(C)C)[C@@H](C)CN([C@@H](C)CO)C(=O)c2cc(NC(=O)NC3CCCCC3)ccc2O1 | nt | nt | 0 | nt | nt | nt | nt
Cc1noc(C)c1NC(=O)N(C)C[C@@H]1Oc2ccc(NC(=O)Nc3ccc(C(F)(F)F)cc3)cc2C(=O)N([C@@H](C)CO)C[C@H]1C | nt | nt | 1 | nt | nt | nt | nt
Cc1cc(C(=O)CN2c3cccc4cccc(c34)S2(=O)=O)c(C)n1C | 20* | -8 | 11 | 5 | 1 | -7 | 8
S=C(NCc1ccco1)NCc1ccco1 | 34* | 3 | 52* | 27* | 6 | -20 | 3
CCOc1ccc(/C=c2\sc3nc(-c4ccco4)nn3c2=O)cc1OCC | 16* | 9 | nt | 39* | 1 | -4 | 6
CCOc1ccc(CC(=O)N/N=C/c2cccnc2)cc1OCC | 70* | -3 | -4 | -4 | 2 | -10 | 0
CC(=O)N1CCc2cc3nc(C)cc(C)c3cc21 | 52* | 2 | nt | 2 | 1 | -3 | -5
CCOC(=O)COc1c(/C=N\OC)cc(Cl)cc1OC | 1 | 2 | 2 | 5 | nt | nt | nt
O=c1[nH]c(/C=C\c2cccc(O)c2)nc(O)c1[N+](=O)[O-] | -1 | -5 | 9 | 6 | nt | nt | nt
CCc1ccc(O)c(-c2cc(C(=O)Nc3cccnc3)[nH]n2)c1 | 15* | 3 | 1 | -1 | -3 | 13 | -1
COC(=O)C[C@@H]1C=C[C@@H](NC(=O)Nc2ccc(C(F)(F)F)cc2)[C@H](CO)O1 | nt | nt | 1 | nt | nt | nt | nt
O=C(CCc1ccc(S(=O)(=O)N2CCOCC2)cc1)N/N=C/c1ccc(O)c(O)c1O | 17* | -3 | nt | 1 | 18* | -66 | 27*
CCOC(=O)c1[nH]c2ccc(OC)cc2c1NC(=O)c1nonc1C | 1 | -6 | nt | 1 | nt | nt | nt
CCOc1cccc(=O)c2c(C)n(Cc3ccco3)c(C)c12 | 31* | 0 | nt | 2 | 1 | -5 | 13
C/C=C/c1ccc2c(c1)O[C@H](CN(C)C(=O)NC1CCCC1)[C@@H](C)CN([C@@H](C)CO)S2(=O)=O | nt | nt | 2 | nt | nt | nt | nt
CC(C)N(C(=O)Nc1ccc2nsnc2c1)C(C)C | 51* | -1 | 100* | 15 | 2 | -7 | 75*
O=c1oc2ccccc2c(NCc2ccccc2)c1[N+](=O)[O-] | -3 | 0 | 8 | 6 | nt | nt | nt
O=C(c1ccc2c(c1)N(Cc1ccccc1F)C(=O)c1ccccc1S2)N1CCOCC1 | 30* | 1 | 2 | -1 | 1 | -3 | -7
SMILES | LEDGF integ inh | MBD2 inh | CASP6 VEID inh | UHRF1 binding | IN multimer act | TR-FRET interf | LEDGF integ conf
CC(=O)N(C1=C(N2CCOCC2)C(=O)c2ccccc2C1=O)c1ccc(C(=O)O)cc1 | 17* | -7 | 70* | 4 | 2 | -8 | 17*
O=C(OCC(=O)N1CCc2ccccc21)c1ccccc1F | 4 | 2 | 0 | 4 | nt | nt | nt
O=C(C[C@@H]1C[C@@H]2c3cc(NC(=O)c4ccc5c(c4)OCO5)ccc3O[C@@H]2[C@H](CO)O1)NCC(F)(F)F | nt | nt | 2 | nt | nt | nt | nt
Cc1cccc(NC2=C/C(=N/S(=O)(=O)c3cccs3)c3ccccc3C2=O)c1 | 2 | -5 | nt | 1 | nt | nt | nt
COc1ccc(NC(=O)N(C)C[C@H]2Oc3ccc(NC(=O)Nc4ccc5c(c4)OCO5)cc3C(=O)N([C@@H](C)CO)C[C@@H]2C)cc1 | nt | nt | 0 | nt | nt | nt | nt
Nc1c2c(=O)[nH]c(O)cc2nn1-c1ccccc1 | 16* | -4 | 40* | 7 | 2 | -7 | 1
O=C1C=C(N2CCCCC2)c2ccccc2C1=O | 29* | -20 | 100* | -1 | 6 | -22 | 67*
CCC(C)NC(=O)CSc1nc2ccccc2c(=O)n1CCCC(=O)NCC1CCCO1 (configuration not stated) | 0 | -1 | 5 | 0 | nt | nt | nt
Nc1ccc2c(c1)C/C(=C/c1ccco1)C2=O | 49* | 24* | nt | 69* | 19* | -95 | 25*
O=C(Cc1ccccn1)NCC[C@H]1CC[C@H](NC(=O)c2ccccc2F)[C@@H](CO)O1 | nt | nt | 0 | nt | nt | nt | nt
C=CCn1c(SCC(=O)c2ccc(O)c(O)c2)nnc1-c1cccnc1 | 16* | 6 | 61* | 25* | 45* | -161 | 60*
CCOC(=O)c1c(NC(=O)c2ccco2)sc2c1CCCCC2 | 2 | -1 | nt | -1 | nt | nt | nt
CC1C=CC=CCCC=CC=CC=CC=CC(OC2O[C@H](C)[C@@H](O)[C@H](N)[C@@H]2O)CC(O)C(C(=O)O)C(O)CC(=O)CC(O)C(O)CCC(O)CC(O)CC(O)CC(=O)OC(C)C(C)C1O (some centres not stated) | 26* | -4 | nt | 4 | 0 | -2 | 43*
CCCCCOC(=O)CC(C(=O)OCCCCC)N1CCCCC1 (configuration not stated) | 14* | 3 | nt | -3 | 0 | 1 | -17
O=C(NC[C@H]1N[C@H](CO)[C@@H]1c1ccc(C2=CCCC2)cc1)C1CCCC1 | nt | nt | 1 | nt | nt | nt | nt
CCOc1ccc(/C=C2\SC(=S)N(CC(=O)Nc3ccccn3)C2=O)cc1 | 0 | 1 | -1 | 0 | nt | nt | nt
CC(=O)N(C)c1ccc(N=Cc2cc3c(cc2[N+](=O)[O-])OCO3)cc1 | 43* | -7 | 36* | 3 | 7 | -33 | 51*
C[C@H](CO)N1C[C@H](C)[C@@H](CN(C)C(=O)NC2CCCCC2)Oc2ccc(NC(=O)Nc3ccc(F)cc3)cc2CC1=O | nt | nt | -2 | nt | nt | nt | nt
Cc1ccc(NC(=O)Nc2cccs2)c(Cl)c1 | -3 | 2 | nt | 4 | nt | nt | nt
CN(C)c1ccc(/C=N\NC(=S)SCN2C(=O)C3CCC(C)(C2=O)C3(C)C)cc1 (configuration not stated) | -3 | -3 | nt | -2 | nt | nt | nt
COc1cccc(C(=O)Nc2nc(-c3ccccc3)c(-c3ccccc3)o2)c1 | 14* | -2 | -2 | -1 | 0 | -2 | 19*
